The record followed here is PubChem BioAssay AID624296 (National Center for Advancing Translational Sciences (NCATS), 2012).

SMILES strings stand for the structures. Out of some 350,000 compounds screened, about 9,900 (2.8%) were called active. A call without a number means that no potency is given here. Roughly 15% stayed inconclusive and do not appear here. Calls follow the shape of the dose curve; as a rule, active = well fitted activation curve with a large enough effect; inconclusive = small, poorly fitted or top-dose-only effect; inactive = no such curve, though single readings can be large or run the other way. For the sample, actives were picked, then their nearest neighbours and some compounds at random.
Potency is read from the fitted curve at half-maximal effect.

This assay in a line: A quantitative high throughput screen for small molecules that induce DNA re-replication in MCF 10a normal breast cells. Also: nearly all actives have a fitted effect of over 50% in size. Particulars: MCF 10A DNA re-replication, Hoechst nuclear intensity, 48 h; series mostly up to 46.1 µM.
With `O=C(NCCc1ccc(F)cc1)c1ccc(S(=O)(=O)N2CCCCC2)cc1`, the Potency entry was “inactive”. Then `CN(C)S(=O)(=O)c1ccc(C(=O)NCC(C)(C)N2CCOCC2)cc1`, with “inactive”; and `O=C(/C=C/c1ccccc1)c1ccccc1O`, with 20.6 µM (active); and `C=CCNC(=O)c1csc(-c2ccccc2)n1`, with “inactive”. Then `CC(=O)Nc1ccc(S(=O)(=O)NCC(=O)OCC(=O)c2ccc[nH]2)cc1`, with “inactive”. As for `O=C(Nc1ccccc1N1CCOCC1)c1ccncc1`, the Potency entry is “inactive”. On to `O=C(Cc1ccc(NC(=O)C2CCCN(C(=O)C3CCCCC3)C2)cc1)Nc1cccc(C(=O)N2CCCCC2)c1` (stereo not drawn), for which the Potency entry was “inactive”. Then `CC(C(=O)NC1CCCC1)N1CCN(S(=O)(=O)c2ccccc2Cl)CC1` (stereo not drawn), with “inactive”; and `Cc1ccc(S(=O)(=O)N2CCN(c3ncnc4ccccc34)CC2)cc1`, with “inactive”; and `O=C(NN=C1CCC(=NNC(=O)c2cccnc2)CC1)c1cccnc1`, with 0.58 µM (active). In the case of `Cc1ccc(OCC(=O)N2CCN(S(=O)(=O)c3ccc(Cl)s3)CC2)cc1C` it was “inactive”; in that of `COc1cc2c(cc1OC)C(Cc1cc(OC)c(OC)cc1[N+](=O)[O-])=NCC2`, “inactive”.

As for `CCOC(=O)C1CCCN(C(=O)C2CCN(S(=O)(=O)c3ccc(Cl)c(C(F)(F)F)c3)CC2)C1` (stereo not drawn), the Potency entry is “inactive”. Turning to `CCCn1c(C(C)Nc2nc(-c3ccc(C)cc3)cs2)nc2cc(Cl)c(N3CCCCC3)cc21` (stereo not drawn), the Potency result is “inactive”. In the case of `C/C(=N\NC(=O)c1ccccc1F)c1ccccn1` it was 23.1 µM (active); in that of `Cc1ccc(CN2C(=O)N/C(=C/c3cc(C)n(-c4ccccn4)c3C)C2=O)cc1`, “inactive”. In the case of `COC(=O)c1ccc(CNC(=O)c2ccc(S(=O)(=O)N3CCCCCC3)cc2)cc1`, the Potency result was “inactive”. Then `CC(=O)Oc1ccc(N(C(C)=O)S(=O)(=O)c2ccc3ccccc3c2)cc1Br`, with 13 µM (active); and `Cc1nc(SCC(=O)NC2CCCCC2C)c(C#N)c(C)c1C` (stereo not drawn), with “inactive”. In the case of `Cc1cccc(NC(=O)CN2CCN(CC(=O)NCC3(N4CCCCC4)CCCCC3)CC2)c1C` it was “inactive”. As for `O=C(NCc1ccccc1)c1ccc(S(=O)(=O)Nc2cccc(C(F)(F)F)c2)cc1`, the Potency result was “inactive”. Then `NC(=O)C1CCN(C(=O)c2ccc(F)c(S(=O)(=O)N3CCOCC3)c2)CC1`, with “inactive”; and `CC(C)n1ncc2c(C(=O)Nc3ccc(CC#N)cc3)cc(C3CC3)nc21`, with “inactive”; and `Cc1csc(SCC(=O)N(c2ccccc2)C(C)C)n1`, with “inactive”. In the case of `CCC(=O)Nc1ccc(C(=O)Nc2ccc3c(c2)C(=O)N(CC2CCCO2)C3=O)cc1` (stereo not drawn) it was “inactive”; in that of `COc1ccccc1C(=O)OCC(=O)Nc1cccc(S(=O)(=O)NC2=NCCCCC2)c1`, 18.4 µM (active); in that of `Cc1cccc(NC(=O)CN2CCN(C(=O)C3CCN(C(=O)/C=C/c4ccccc4)CC3)CC2)c1C`, “inactive”. On to `COC(=O)c1ccc(COc2ccc(/C=C/C(=O)c3ccc(OC)c(CSCC(=O)O)c3)cc2OC)cc1`, for which the Potency was 2.91 µM (active). Then `COc1ccc(C(=O)NN(C)c2nc(-c3ccccc3)cc(C)c2S(C)(=O)=O)cc1`, with “inactive”; and `CCc1ccccc1NC(=O)CN(C)C(=O)c1cc(C2CC2)nn1-c1ccccc1`, with “inactive”; and `CN(CC(=O)NC1CCN(Cc2ccccc2)CC1)S(=O)(=O)c1ccc(Cl)s1`, with “inactive”. In the case of `CC(CN1CCOCC1)OC(=O)c1ccc(Cl)cc1Cl` (stereo not drawn) it was “inactive”. For `Cn1c(SCC(=O)Nc2nccs2)nnc1-c1cccnc1`, the Potency result was “inactive”.

As to `CCCCNC(=O)CCn1c(=S)[nH]c2cc3c(cc2c1=O)OCO3`, the Potency result was “inactive”.

With `CSc1ncccc1C(=O)NC1CCCCCC1`, the Potency result was “inactive”. As for `CC(C)(C)c1ccc(C(=O)NCCn2c(N)c(C#N)c3nc4ccccc4nc32)cc1`, the Potency was 7.31 µM (active). Then `CCCn1nc(C(=O)OCc2nc(N)nc(Nc3ccccc3C)n2)c2ccccc2c1=O`, with “inactive”; and `Cc1ccc(C(CC(=O)O)NC(=O)c2ccc(S(=O)(=O)N3CCCC3)cc2)cc1` (stereo not drawn), with “inactive”. Then `C=CCSc1nc2ccccc2[nH]1`, with “inactive”; and `Cc1nc2ccccc2c(C(=O)O)c1-c1ccccn1`, with “inactive”; and `CC(C)(C)OC(=O)N1CCC(NC(=O)c2[nH]cnc2C(=O)N[C@@H](Cc2ccccc2)C(=O)OCc2ccccc2)CC1`, with 14.6 µM (active). As to `Cc1ccc(Br)c(NS(=O)(=O)c2cccc(C(=O)N3CCNC(=O)C3)c2)c1`, the Potency entry was “inactive”.

In the case of `O=c1c2ccccc2ccc2ccc(P(=O)(O)O)cc12`, the Potency entry was “inactive”. Then `CCN(CC)c1ccc(/C=N/NC(=O)c2cnccn2)c(O)c1`, with 18.4 µM (active); and `Cc1ccc(NC(=O)CN(C)C(=O)c2cccc(S(=O)(=O)N3CCCC3)c2)cc1`, with “inactive”; and `Cc1cccc(NC(=O)/C=C/c2ccc3c(c2)OCO3)n1`, with “inactive”. Consider `COc1ccc(CC(=O)NC(C)c2ccc(Cl)c(Cl)c2)cc1S(=O)(=O)N1CCOCC1` (stereo not drawn), for which the Potency result was “inactive”. As for `CC[C@]12c3[nH]c4cc(CCC(=O)N(C)C)ccc4c3CCN1C(=O)[C@@H](CC(=O)NCCCN(C)C)C[C@@H]2C(=O)N1CCN(C(=O)c2ccco2)CC1`, the Potency result is “inactive”. As to `CSc1ccc(/C=N/NC(=O)c2cccc(Cl)c2)cc1`, the Potency result was “inactive”. In the case of `CC(C)OC(=O)CN1C(=O)C(=O)c2ccccc21` it was 23.1 µM (active); in that of `S=c1[nH]nc(COc2ccccc2)n1-c1ccccc1`, “inactive”. As to `O=C(CSc1nnc(-c2ccncc2)o1)Nc1cccc(Cl)c1`, the Potency entry was “inactive”.

Regarding `CC1(C)C[C@H]2C3=CCC4[C@@]5(C)CC[C@H](O)[C@](C)(CO)C5CC[C@@]4(C)[C@]3(C)C[C@@H](O)[C@@]2(CO)[C@@H](O)[C@@H]1O` (stereo partly drawn), the Potency result is “inactive”. In the case of `O=C(NCCSCc1ccccc1)c1ccc(Cl)c(S(=O)(=O)N2CCOCC2)c1` it was “inactive”; in that of `CCC1CCCCN1C(=S)NC(=O)c1ccco1` (stereo not drawn), “inactive”; in that of `C/C(CC(=O)NCc1ccc(Cl)cc1)=N\NC(=O)COc1ccc(C)cc1Br`, 5.8 µM (active). Then `CN(CC(=O)NCCc1ccc(F)cc1)CC(=O)Nc1ccc(F)c(F)c1F`, with “inactive”; and `Cc1cc(NC(=O)C(C)SCC(=O)Nc2cccc(S(=O)(=O)N3CCCCCC3)c2)no1` (stereo not drawn), with “inactive”. Then `Cc1cc(N2CCN(c3ccccc3)CC2)nc(N2CCOCC2)n1`, with “inactive”. As to `COc1ccc(Cl)cc1C(=O)NNC(=S)NC(=O)/C=C/c1ccco1`, the Potency entry is “inactive”. Then `CC1CN(Cc2ccccc2)C(=S)NC1=O` (stereo not drawn), with “inactive”. In the case of `CCN(CC)CCNC(=O)c1ccc(NC(=O)c2cc(-c3ccncc3)nc3ccccc23)cc1` it was “inactive”; in that of `CCC(C)N1C(=O)S/C(=C/c2ccc(Sc3nc4ccccc4[nH]3)o2)C1=O` (stereo not drawn), 8.2 µM (active); in that of `Cc1cccc(NC(=O)c2sc(-c3ccccc3)nc2-c2ccc([N+](=O)[O-])cc2)c1`, “inactive”. Then `CCOc1ccc(NC(=O)CN(C)C(=O)c2cccc(S(=O)(=O)N3CCCC3)c2)cc1OCC`, with “inactive”.

Regarding `C[C@H](CO)N1C[C@H](C)[C@H](CN(C)C(=O)Nc2ccc(C(F)(F)F)cc2)Oc2c(NC(=O)c3ccncc3)cccc2C1=O`, the Potency result was “inactive”. Then `CCC(=O)Nc1ccc2nn(-c3ccc(F)cc3)nc2c1`, with “inactive”.

With `CCOC(=O)c1ccccc1NC(=O)CSc1nc2ccccc2c(=O)[nH]1`, the Potency is 18.4 µM (active).

Take `O=C1OC(Cc2ccccc2)C(c2ccccc2)C1=O` (stereo not drawn): the Potency entry was “inactive”. In the case of `COC(=O)[C@]1(Cc2ccccc2)N[C@H](CN(C)S(=O)(=O)c2ccc(F)cc2)[C@@H]2C(=O)N(Cc3ccccc3)C(=O)[C@@H]21` it was “inactive”. Turning to `CC[C@]12c3[nH]c4cc(CCC(=O)N(C)C)ccc4c3CCN1C(=O)[C@@H](CC(=O)NCc1ccco1)C[C@@H]2C(=O)N1CCN(C(=O)c2ccco2)CC1`, the Potency result is “inactive”. Then `C/C(=N\NC(=O)c1cc(-c2ccc(O)cc2)nc2ccccc12)c1cccnc1`, with “inactive”. `COC(=O)C1CC2=C(CC(C)(C)CC2=O)N(c2ccccc2)C1=O` (stereo not drawn): the Potency entry was “inactive”.

Regarding `CCOC(=O)C1=C(C)NC(=O)NC1c1ccccc1` (stereo not drawn), the Potency result is “inactive”.

Take `Cc1ccc(SCC(=O)N2CCN(c3ccc(F)cc3)CC2)cc1`: the Potency result is “inactive”. Then `NC(CSC1(c2ccccc2)c2ccccc2-c2ccccc21)C(=O)O` (stereo not drawn), with “inactive”; and `O=C(/C=C/c1ccc([N+](=O)[O-])o1)NNC(=O)c1ccc(F)cc1`, with 9.2 µM (active); and `CC(C)CN(Cc1c(O)ccc2c(=O)c(-c3ccccc3)coc12)CC(C)C`, with “inactive”. In the case of `CCC(=O)N1CCc2cc(Br)c(S(=O)(=O)NCCN3CCCCC3CC)cc21` (stereo not drawn) it was “inactive”; in that of `CCCc1nc(SCC(=O)N2CCCC2)c2c(=O)n(C)c(=O)n(C)c2n1`, “inactive”; in that of `CCOC(=O)CSc1ncc(-c2cccc(Cl)c2)cn1`, “inactive”. As for `Cc1ccc(S(=O)(=O)N(C)C)cc1NC(=O)C(C)OC(=O)c1ccc2ccccc2n1` (stereo not drawn), the Potency result is “inactive”. As to `CC(=O)c1ccc(OCCN2CCOCC2)cc1`, the Potency result is “inactive”. In the case of `Cc1nn(Cc2ccc(Cl)cc2)c(Cl)c1/C=N/NC(=O)CNc1ccccc1F` it was 16.4 µM (active); in that of `COc1ccccc1N1CC(C(=O)NCCN2C(=O)S/C(=C\c3cccnc3)C2=O)CC1=O` (stereo not drawn), “inactive”; in that of `CSCCC(NC(=O)c1ccccc1)C(=O)N1CCCCCCC1` (stereo not drawn), “inactive”. In the case of `O=C(Cc1ccc(Cl)cc1)c1ccccc1` it was “inactive”; in that of `Cc1cc(NC(=O)CSc2nc3cc(Cl)ccc3c(=O)n2Cc2ccco2)no1`, 18.4 µM (active); in that of `N#Cc1c(-c2ccccc2)cc(-c2ccccc2)nc1SCC(=O)O`, “inactive”.

`CCc1nc(C)cn1S(=O)(=O)c1cc(OC)c(C)cc1C`: the Potency result is “inactive”.

With `O=C(Nc1cc(C(F)(F)F)ccc1Cl)C(=O)N1CCCCC1`, the Potency result is “inactive”.

As for `O=C(N/N=C/c1cc2c(cc1Br)OCO2)C1COc2ccccc2O1` (stereo not drawn), the Potency entry is “inactive”. In the case of `COc1ccc(C(C[N+](=O)[O-])n2nc(C)cc2C)cc1` (stereo not drawn) it was 13 µM (active). Then `CN(CC(=O)Nc1ccc(OC(F)F)cc1)S(=O)(=O)/C=C/c1ccccc1`, with “inactive”; and `Cc1ccc(NC(=O)COC(=O)C2CC2)cc1S(=O)(=O)N1CCOCC1`, with “inactive”; and `CCOc1ccccc1NC(=S)C(=C([O-])c1ccc2c(c1)OCCO2)[n+]1ccc(CC)cc1`, with 2.59 µM (active). In the case of `CC1CCc2[nH]c3ccc(C(=O)N(C)CC(=O)Nc4cccc(F)c4)cc3c2C1` (stereo not drawn) it was “inactive”; in that of `Cc1onc(-c2c(F)cccc2Cl)c1C(=O)N(C)CC(=O)Nc1cccc(F)c1`, “inactive”.
